Consider 15 molecules from PubChem BioAssay AID1454 (National Center for Advancing Translational Sciences (NCATS), 2008).

Screen size: about 130,000 compounds; about 550 (0.42%) were called active. Entries that show only a call come without a potency. Another 4% or so got no clear call; they are omitted. Calls follow the shape of the dose curve; as a rule, active = well fitted inhibition curve with a large enough effect; inconclusive = small, poorly fitted or top-dose-only effect, or effect the other way; inactive = flat fitted curve, though single readings scatter. The sample as a whole holds a higher share of actives than the screen did.
Potency is read from the fitted curve at half-maximal effect.

The nature of this test: qHTS Assay for Inhibitors of the ERK Signaling Pathway using a Homogeneous Screening Assay; Stimulation with EGF. Also: nearly all actives have a fitted effect of over 55% in size. The settings on record: HEK293-V1b, EGF-stimulated phospho-ERK AlphaScreen; series mostly up to 57.5 µM. From the text: NIH Chemical Genomics Center [NCGC]
NIH Molecular Libraries Screening Centers Network [MLSCN]
Assay Submitter (PI): Dr. Wei Zheng, NCGC/NIH
The Ras/extracellular-signal-regulated kinase (ERK) mitogen activated protein (MAP) kinase signaling pathway (ERK1/2 cascade) plays a key role in transmitting signals from the cell surface to the nucleus (Nishida and Gotoh 1993; Chang and Karin, 2001). The cascade is initiated by the small G-protein Ras, which recruits Raf from the cytosol, where activation occurs. Alternatively, this pathway can be activated by elevating intracellular cAMP, or by activation of a receptor tyrosine kinase as epidermal growth factor receptor.
Activation of the ERK pathway is essential in increased cell division and cell survival. Sustained and constitutive activation of the ERK pathway, however, has been linked to uncontrolled cell proliferation, increased cell survival, and tumor progression. Thus, the ERK has been as an attractive target for cancer chemotherapy in the past few years (Sebolt-Leopold and Herrera, 2004). Given its physiological and pathological importance, assessment of ERK phosphorylation has been broadly performed in both basic research and drug discovery. Most assays for the measurement of ERK phosphorylation use the antibody-based detection methods, such as western blot and ELISA. These assays require multiple reagent additions with cell wash steps and are not suitable for high throughout screening.
The current cell-based ERK phosphorylation assay was performed using AlphaScreen platform. AlphaScreen is a two bead-based proximity-dependent chemical energy transfer luminescent assay platform. The assay reagents (ERK SureFire(TM) kit) were supplied from TGR BioSciences (Australia). In the presence of specific antibodies, phosphorylated ERK will bring "donor" and "acceptor" beads to a proximity range (<200 nm), and subsequently lead a chemical luminescent reaction upon exciting donor beads with 680 nm laser. To exclude the assay-related false positives, we used a biotinylated rabbit IgG to perform counter-screen. The biotinylated antibody mimics the phosphorylated ERK1/2 for bringing streptavidin coated beads and protein-A coated beads to a proximity range for the AlphaScreen detection.
NCGC Assay Protocol Summary:
HEK293 cells stably expressing type-1 vasopressin receptor (V1b) were maintained in DMEM medium (Invitrogen, Carlsbad, CA) at 37C under a humidified atmosphere containing 5% CO2 and 95% air. The medium contained 10% FBS, 2 mM L-glutamine, non-essential amino acid, pyruvate and 50 U/ml penicillin and 50 ug/ml streptomycin (Invitrogen). The aliquots of frozen cells were stored at -135C and used for the compound screening. All compounds were screened as titrations from 0.6 nM to 46 uM final concentration. Epidermal growth factor (EGF) was used to stimulate the ERK phosphorylation pathway. The ERK phosphorylation in cells was determined using an AlphaScreen assay kit provided by […]. Data were normalized to the controls for basal activity (DMSO only) and 100% activation (25 nM EGF). AC50 values were determined from concentration-response data modeled with the standard Hill equation.
(1) Seed 4 ul/well of resuspended frozen HEK293 cells containing 2000 cells in white 1536-well plates for overnight with 1% FBS at 37C under a humidified atmosphere containing 5% CO2 and 95% air.
(2) Add 23 nL compounds in DMSO solution. The final titration was 0.6 nM to 46 uM.
(3) Incubate at 37C for 30 min.
(4) Dispense 0.5uL EGF (25 nM in final)
(5) Incubate at 37C for 5 min.
(6) Dispense 0.5uL of 1:2 diluted 5x lysis buffer.
(7) Incubate at 37C for 10 min.
(8) Dispense 1.5uL of mixture of activation buffer and reaction buffer with AlphaScreen beads (streptavidin donor beads and protein-A acceptor beads, 10 ng/well for each).
(9) Incubate at room temperature for 5 hr.
(10) Detect the assay plate in an EnVision plate reader (PerkinElmer) using the AlphaScreen detection mode.
[…]
A general note: qHTS replaces the single test concentration by a dilution series.
Take `Cc1cc(-c2n[nH]c(=S)n2-c2ccc(C)c(C)c2)no1`: the Potency is 3.98 µM (active). Turning to `C1CC[C@H]([C@@]23C[C@H](C[C@H]4CCCN[C@H]42)[C@@H]2CCCCN2C3)NC1`, the activity change, negative = inhibition is -0.522% [at 11.5 µM] (inactive). The same measure, in the same setting: the figure for `COC1=C[C@]23CCCN2CCc2cc4c(cc2[C@@H]3[C@@H]1O)OCO4` is -6.17% [at 11.5 µM] (inactive). Still for that read-out and setting: to `COc1ccc(-n2c(O)c(C(C)=Nc3ccc4c(c3)CCC4)c(=O)[nH]c2=O)cc1` belongs “inactive”. Regarding `CCCCC/C=C\C/C=C\C/C=C\C=C\[C@H](CCCC(=O)O)OO`, the activity change, negative = inhibition is -6.51% [at 11.5 µM] (inactive). The same measure, in the same setting: to `CC(=O)Cc1ccc(OC(C)C)cc1` belongs “inactive”. As for `O=c1[nH]c(=O)n(-c2ccc(F)cc2)c(O)c1C=NCCN1CCCCC1`, the activity change, negative = inhibition entry was “inactive”. With `CCCCCCCCCCCCn1ccc(=N)cc1`, the Potency was 22.4 µM (active). With `CCCCC(=O)N/N=C/c1c(O)n(-c2ccccc2)c(=O)[nH]c1=O`, the activity change, negative = inhibition entry is “inactive”. As for `N#Cc1c(Cl)c(Cl)c(Cl)c(C#N)c1Cl`, the Potency is 3.98 µM (active). For `Fc1ccc(C2N3CCCN23)cc1` (stereo not given), the activity change, negative = inhibition entry is “inactive”. The same measure, in the same setting: the entry for `CN1CCN(/N=C/c2c[nH]c3ccccc23)CC1` is “inactive”. The same measure, in the same setting: to `O=C1CC(=O)N(Cc2ccccc2)C(=O)N1CCCCCCN1C(=O)CC(=O)N(Cc2ccccc2)C1=O` belongs “inactive”. As to `CNC(=O)Nc1ccc(C(O)(C(=O)OC)C(F)(F)F)cc1` (stereo not given), the activity change, negative = inhibition entry is “inactive”.

`O=c1[nH]c(=O)n(CCc2ccc(F)cc2)c(O)c1/C=N/N1CCCCC1`: the activity change, negative = inhibition result is “inactive”.
